PubChem BioAssay (NCATS)
Inconclusive results are not listed. The call rests on the fitted dose curve; in most records, active means well fitted curve in either direction with a large enough effect (not every such curve was filed as active); inconclusive means small, poorly fitted or top-dose-only effect, or another doubt; inactive means flat fitted curve, though single readings scatter.

Experiment: Stat Signaling Pathway (AID 446);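 further: ME-180 cervical cancer cells given 40 pM IL-6 alongside compound; SIE-controlled beta-lactamase reporter measured as 460/530 nm FRET emission ratio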
Conditions: ME-180 (cervical carcinoma) SIE beta-lactamase reporter, IL-6 stimulated, 5 h; at 17.2 µM (top of the series) unless noted
Method in brief: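 IL-6/STAT signaling read in ME-180 cells via an SIE beta-lactamase reporter. Stimulus was 40 pM IL-6 (its AC50) for 5 hrs, so both activation and inhibition register.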
On the % scale 0 is the no-effect control and ±100 the full control effect.

activity, negative = inhibition, inactive:
CCCCOC(=O)CCc1nc2ccccc2[nH]1 6.02%, COn1c(SC2CCCCC2)nc2ccccc2c1=O -9.6%, Cc1ccc(S(=O)(=O)NCC(=O)OCN2C(=O)c3ccccc3C2=O)cc1 9.1%, Cc1cc(O)c(C(C)C)cc1N=C1CSC(=O)N1 -6.54%, COc1cccc(C2C(C(=O)c3sc(C)nc3C)=C(O)C(=O)N2CCN2CCOCC2)c1OC (stereo not given) 7.97%, COCCN(C(=O)Nc1ccccc1)c1ccccc1C 6.32%, CSc1nnc(N(CCC#N)CCC#N)s1 2.15%, C/C(NC(=O)c1cccs1)=C1\C(=O)C[C@@H]2[C@H]1C2(C)C -12.2%, O=c1c2c3c(sc2n2cnnc2n1C1CCCCC1)CCC3 22.2%, CCCCCOC(=O)C(C)c1c(C)[nH]c(=S)[nH]c1=O (stereo not given) -4.24%, CCn1c(SCC(=O)NCc2ccco2)nnc1-c1ccc(N)cc1 -0.962%, COc1ccccc1N(Cc1cc2cccc(C)c2[nH]c1=O)C(=O)C(C)C -8.46%, Cc1cccc(-c2nc(C#N)c(NC3CCCCC3)o2)c1 -7.27%, COc1ccc(C(=O)/C=C/Nc2cccc(C)n2)cc1OC 0.139%, CSc1nc(N)nc(SCC(=O)CC(=O)OC(C)C)c1C#N -1.28%, c1ccc(SCc2nc3ccccc3[nH]2)nc1 8.86%, O=C(c1coc(=O)c(Br)c1)N1CCOCC1 1.69%, COC(=O)c1cc(S(=O)(=O)N2CCOCC2)c(N2CCOCC2)cc1N1CCOCC1 5.81%, CCCCOc1ccccc1P(=O)(O)CP(=O)(c1ccccc1)c1ccccc1 -14.9%, CN(C)CCCN(CCCNC(=O)/C=N/O)Cc1ccccc1 17.4%, CCCCc1nc(N2CCOCC2)c(C#N)c2c1COC(C)(C)C2 -1.34%, O=C(NCc1ccco1)c1ccc(=O)oc1 -6.97%, O=C1C(=O)N(Cc2cccnc2)C(c2ccccn2)/C1=C(/O)c1ccc(F)cc1 (stereo not given) 0.323%, COc1cccc(C2/C(=C(/O)c3ccc(C)cc3)C(=O)C(=O)N2Cc2ccco2)c1 (stereo not given) -9.32%, COC(=O)COc1ccc(Oc2nc(SC)nc(N(C)C)n2)nn1 -4.81%
